Inconclusive results are not listed. Activity calls are given as the source filed them. Calls follow the shape of the dose curve; as a rule, active = well fitted inhibition curve with a large enough effect in the repeat runs; inconclusive = weak or mixed curves, or effect the other way; inactive = no such curve, though single readings can be large or run the other way.
These molecules were tested against Androgen receptor (Homo sapiens) (UniProt P10275) (assay: qHTS assay to identify small molecule antagonists of the androgen receptor (AR) signaling pathway using the MDA cell line (AID 743042; also: nearly all actives have a fitted effect of over 55% in size)). Details: MDA-kb2 AR-luc, MMTV luciferase, R1881 antagonist, 16 h; series mostly up to 70.3 µM; activity change, negative = inhibition: at the top concentration.
Androgen receptor (Homo sapiens), sequence (P10275 whole entry, looked up): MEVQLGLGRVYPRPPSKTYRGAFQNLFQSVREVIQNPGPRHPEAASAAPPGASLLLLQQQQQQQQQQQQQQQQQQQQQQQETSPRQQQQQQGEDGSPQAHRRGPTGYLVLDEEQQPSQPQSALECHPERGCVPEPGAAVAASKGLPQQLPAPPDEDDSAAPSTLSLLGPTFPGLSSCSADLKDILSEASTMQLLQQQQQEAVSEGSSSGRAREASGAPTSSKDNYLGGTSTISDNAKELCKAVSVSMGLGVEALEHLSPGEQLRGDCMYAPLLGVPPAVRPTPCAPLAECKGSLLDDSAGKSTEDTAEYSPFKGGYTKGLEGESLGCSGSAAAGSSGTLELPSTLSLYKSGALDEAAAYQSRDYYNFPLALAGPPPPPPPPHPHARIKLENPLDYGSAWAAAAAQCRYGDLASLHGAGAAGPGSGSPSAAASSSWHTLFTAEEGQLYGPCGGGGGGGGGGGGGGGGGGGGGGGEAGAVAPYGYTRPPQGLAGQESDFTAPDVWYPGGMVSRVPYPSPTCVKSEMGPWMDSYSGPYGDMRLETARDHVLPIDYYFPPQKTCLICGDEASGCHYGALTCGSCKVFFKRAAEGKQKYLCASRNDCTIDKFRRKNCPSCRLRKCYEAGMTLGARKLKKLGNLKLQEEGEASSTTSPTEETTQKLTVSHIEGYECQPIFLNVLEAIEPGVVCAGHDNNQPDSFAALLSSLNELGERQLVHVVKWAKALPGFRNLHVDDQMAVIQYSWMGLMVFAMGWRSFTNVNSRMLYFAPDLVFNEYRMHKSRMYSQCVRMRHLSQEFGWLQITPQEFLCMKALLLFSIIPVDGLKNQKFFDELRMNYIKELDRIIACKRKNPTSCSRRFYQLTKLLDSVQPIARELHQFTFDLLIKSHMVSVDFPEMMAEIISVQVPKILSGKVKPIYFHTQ
Description: U.S. Tox21 Program National Center for Advancing Translational Sciences [NCATS] NIH Chemical Genomics Center [NCGC] U.S. Environmental Protection Agency [EPA] National Institutes of Environmental Health Sciences [NIEHS] National Toxicology Program [NTP] U.S. Food and Drug Administration [FDA] Tox21 Assay Overview: Androgen receptor (AR), a nuclear hormone receptor, plays a critical role in AR-dependent prostate cancer and other androgen related diseases. Endocrine disrupting chemicals (EDCs) and their interactions with steroid hormone receptors like AR may cause disruption of normal endocrine function as well as interfere with metabolic homeostasis, reproduction, developmental and behavioral functions. To identify the compounds that inhibit AR signaling, MDA-kb2 AR-luc cell line (from ATCC, deposited by Wilson et al.) was used to screen the Tox21 10K compound library. MDA-kb2 AR-luc cell line is human breast carcinoma cell line that was stably transfected with a luciferase reporter gene under control of the MMTV promoter containing response elements for both androgen receptor (AR) and glucocorticoid receptor (GR).
Tox21 Assay Protocol Summary: MDA-kb2 cells were dispensed at 3,000 cells/4 uL/well of culture medium into white wall/solid-bottom 1536-well plates using a Multidrop Combi (ThermoFisher Scientific, Waltham, MA) dispenser. After the assay plates were incubated at a 37C and 0% CO2 for 5 hr, 23 nL of compounds dissolved in DMSO, positive controls or DMSO only was transferred to the assay plate by a Pintool station (Kalypsys, San Diego, CA), followed by addition of 1 uL of agonist (R1881) in culture medium using a Bioraptr Flying Reagent Dispenser (FRD) workstation (Beckman Coulter, Indianapolis, IN, USA). The plates were incubated at a 37C and 0% CO2 for 16 h. After 15.5 h incubation, 1uL of CellTiter-Fluor reagent (Promega, Madison, WI) was added using a Bioraptr FRD to each plate for measuring cytotoxicity. The fluorescence intensity was quantified on a ViewLux plate reader (PerkinElmer, Shelton, CT) following 30 min incubation at 37C and 0% CO2. For measuring luciferase reporter gene activity, 4 uL of ONE-Glo reagent (Promega) was added to each plate using a Bioraptr FRD and luminescence was quantified on a ViewLux (PerkinElmer) plate reader after 30 min incubation at room temperature.
For `CC(C)N(Cc1ccccc1)C(=O)C(C)(C)C`, the “activity change, negative = inhibition” value was -0.244% (inactive).
For `CNC(=O)Oc1ccccc1C(C)C`, the “activity change, negative = inhibition” value was 8.95% (inactive).
In the case of `CCOC1Oc2ccc(OS(C)(=O)=O)cc2C1(C)C` (configuration not stated), the Potency was 60.6 µM (active).
`CNC(=O)O/N=C(/CSC)C(C)(C)C` was tested, and the “activity change, negative = inhibition” value was 5.64% (inactive).
For `CCN(CC)C1CCCCC1`, the “activity change, negative = inhibition” value was -5.27% (inactive).
`CC[C@H](N)c1ccccc1` was tested, and the “activity change, negative = inhibition” value was 0.26% (inactive).
With `CNC(=O)NC(O)C(Cl)(Cl)Cl` (configuration not stated) the “activity change, negative = inhibition” value was -0.36% (inactive).
For `O=S1(=O)OCCO1`, the “activity change, negative = inhibition” value was 8.55% [at 95 µM] (inactive).
`C[C@H](N)C(=O)c1ccccc1` was tested, and the Potency was “inactive”.
For `N[C@@H]1C[C@H]1c1ccccc1`, the “activity change, negative = inhibition” value was 4.64% (inactive).
With `O=C(Cl)/C=C/C(=O)Cl` the “activity change, negative = inhibition” value was 6% [at 95 µM] (inactive).
For `C[C@H](CN1CCOCC1)C(C(=O)N1CCCC1)(c1ccccc1)c1ccccc1`, the “activity change, negative = inhibition” value was 6.51% [at 95 µM] (inactive).
For `COc1cccc([C@@]2(O)CCCC[C@@H]2CN(C)C)c1`, the “activity change, negative = inhibition” value was -5.33% (inactive).
For `COP(=O)(O)OC`, the “activity change, negative = inhibition” value was 16.7% [at 95 µM] (inactive).
`Clc1cc2c(cc1Cl)Oc1cc(Cl)c(Cl)cc1O2` was tested, and the activity change, negative = inhibition was -2.57% [at 0.341 µM] (inactive).
With `CCC1(c2ccccc2)CCC(=O)NC1=O` (configuration not stated) the “activity change, negative = inhibition” value was -6.01% (inactive).
In the case of `BrCc1ccc(Br)cc1`, the “activity change, negative = inhibition” value was -0.805% (inactive).
For `CCOC(=O)CC(SP(=S)(OC)OC)C(=O)OCC` (configuration not stated), the Potency was “inactive”.
With `C[N+]1(C)CCCCC1` the “activity change, negative = inhibition” value was 0.831% (inactive).
With `COc1ccc(C=O)cc1O` the “activity change, negative = inhibition” value was -9.03% [at 95 µM] (inactive).
With `Nc1c(Cl)c(F)nc(OCC(=O)O)c1Cl` the “activity change, negative = inhibition” value was 1.95% (inactive).
In the case of `C[C@H]1CCCC(=O)CCC/C=C/c2cc(O)cc(O)c2C(=O)O1`, the Potency was 52.5 µM (active).
For `CCSC(=O)Cl`, the “activity change, negative = inhibition” value was 2.27% [at 95 µM] (inactive).
`CCC1(c2ccccc2)C(=O)N(COC)C(=O)N(COC)C1=O` was tested, and the “activity change, negative = inhibition” value was 18% (inactive).
With `CCN[C@@H](C)Cc1ccccc1` the “activity change, negative = inhibition” value was 9.14% [at 95 µM] (inactive).
With `O=C/C=C/c1ccco1` the “activity change, negative = inhibition” value was 3.76% (inactive).
In the case of `CN(C)C(=O)Oc1cc(OC(=O)N(C)C)cc(C(O)CNC(C)(C)C)c1` (configuration not stated), the “activity change, negative = inhibition” value was 1.56% [at 32.5 µM] (inactive).
In the case of `COC(=O)c1ccc(CBr)cc1`, the “activity change, negative = inhibition” value was 51.8% [at 95 µM] (inactive).
For `CCNc1nc(Cl)nc(NC(C)(C)C)n1`, the “activity change, negative = inhibition” value was 10.8% (inactive).
For `Cc1ccc(S(=O)(=O)N[C@@H](CCCCN)C(=O)CCl)cc1`, the Potency was 23.7 µM (active).
For `OP(O)c1ccccc1`, the “activity change, negative = inhibition” value was -15.3% [at 95 µM] (inactive).
In the case of `Clc1ccc(C(Cl)(Cl)Cl)cn1`, the “activity change, negative = inhibition” value was 7.39% (inactive).
With `CCCOc1nn(C(=O)NS(=O)(=O)c2ccccc2C(=O)OC)c(=O)n1C` the “activity change, negative = inhibition” value was 4.29% (inactive).
In the case of `CCC(C)(C#N)N=NC(C)(C#N)CC` (configuration not stated), the “activity change, negative = inhibition” value was 10.5% (inactive).
`CCOC(=O)NC(C)(C)Cc1ccc(Cl)cc1` was tested, and the “activity change, negative = inhibition” value was 0.447% (inactive).
For `CCOP(=S)(OCC)SCCl`, the “activity change, negative = inhibition” value was -7.33% (inactive).
In the case of `[O-][Br+2]([O-])O`, the “activity change, negative = inhibition” value was 23.3% (inactive).

From PubChem BioAssay (Tox21)
% is scaled to controls: 0 for no effect and ±100 for the full control effect; potency is read from the fitted curve at half-maximal effect.
